# Sfp inh: blocks B. subtilis Sfp PPTase activity | Biochemical Sfp PPTase activity, qHTS | 310,000 compounds, 3.5% hits | Q9F4F7 | Potency, µM, actives largely listed as inhibitors | AID 1490;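 note: the enzyme is Sfp with the accession as filed and its product quenches rhodamine fluorescence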
#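 Compounds were incubated with enzyme (final 15 nM) for 15 min at room temperature before substrate addition started the reaction. Fluorescence at 525 nm excitation, 598 nm emission was recorded immediately and after 30 minutes.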
# JMJD2A Tudor inh: blocks the human JMJD2A Tudor domain; O75164; AlphaScreen JMJD2A-Tudor / H3K4me3 peptide binding; Potency, µM (highest dose often 114 µM), hits mostly inhibitors; 390,000 compounds, 4.4% hits; AID 504339; note: nearly all actives have a fitted effect of over 50% in size
# HP1b chromo inh: HP1-beta chromodomain-methylated histone interaction inhibition. P83916. AlphaScreen HP1-beta / biotin-H3K9me3 peptide binding. Potency, µM (titrated, usually from 114 µM), most hits filed as inhibitors. 390,000 compounds, 0.56% hits. AID 540317; note: nearly all actives have a fitted effect of over 70% in size
# Target sequence (P83916 whole entry, looked up): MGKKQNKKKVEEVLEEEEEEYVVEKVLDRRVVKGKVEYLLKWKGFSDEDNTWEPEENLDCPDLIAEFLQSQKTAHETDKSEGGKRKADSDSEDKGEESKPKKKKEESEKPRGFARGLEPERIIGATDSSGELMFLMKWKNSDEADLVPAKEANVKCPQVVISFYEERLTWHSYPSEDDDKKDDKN
#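 HP1-beta protein (50 nM final) preincubated 30 min at room temperature with biotinylated H3(1-18)K9me3 peptide (50 nM) in PBS pH 7.4, 0.01% Tween-20, then compound added for 30 min. AlphaScreen streptavidin donor/nickel chelate acceptor beads (10 ug/mL final), 30 min dark, luminescence read.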
# BAZ2B inh: BAZ2B (human) inhibition; AlphaScreen BAZ2B-H3K14Ac peptide displacement; 360,000 compounds, 4.4% hits; Potency, µM (series often up to 114 µM), usual class: inhibitors; note: nearly all actives have a fitted effect of over 60% in size
#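 Protein-peptide AlphaScreen: BAZ2B 50 nM, b-H3K14Ac 50 nM, 1x PBS pH 7.4 + 0.01% Tween-20. Preincubation 30 min RT; cpd 30 min RT (top 110 uM); beads 20 min RT, light-protected.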
# ALOX12 inh: ALOX12 (human) lipoxygenase inhibition; Potency, µM (highest dose often 108 µM), actives largely listed as inhibitors; purified 12hLO, xylenol orange hydroperoxide absorbance; 580,000 compounds, 1.1% hits; AID 1671190
#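 Purified human 12hLO (150 nM final) in 25 mM Hepes, 0.01% Triton X-100, pH 7.0 was preincubated 15 min at room temperature with compound. Then 40 uM arachidonic acid was added, 30 min. Hydroperoxide was read by Fe-XO absorbance ratio 573/405 nm.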
# G9a inh: inhibitors of human histone lysine methyltransferase G9a; G9a H3K9 monomethylation, AlphaScreen, 2 h; Potency, µM (highest dose often 102 µM), usual class: inhibitors; 350,000 compounds, 8.8% hits; note: nearly all actives have a fitted effect of over 75% in size
# Target sequence (Q96KQ7 913-1193 limits assumed): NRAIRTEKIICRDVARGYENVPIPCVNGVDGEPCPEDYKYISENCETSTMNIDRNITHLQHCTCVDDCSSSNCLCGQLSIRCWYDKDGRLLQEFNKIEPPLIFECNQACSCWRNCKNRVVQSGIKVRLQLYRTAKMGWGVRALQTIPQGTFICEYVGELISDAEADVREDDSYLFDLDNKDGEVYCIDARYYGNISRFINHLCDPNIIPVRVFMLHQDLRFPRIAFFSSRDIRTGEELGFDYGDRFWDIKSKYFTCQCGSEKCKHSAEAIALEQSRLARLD
#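 G9a (20 nM) was preincubated 15 min with compound, then reacted 2 h at room temperature with 500 nM biotin-H3K9 peptide and 20 µM SAM. Monomethyl-H3K9 detected by AlphaScreen using anti-H3K9me1 antibody.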
# A number is an active result; – = inactive; ? = inconclusive; · = not tested or not shown; [ ] = remark or other dose. Shown are actives, neighbours in structure and some others; about 8.7% of the full set was active somewhere. Calls come from the whole dose curve; as a rule, active = well fitted curve in the direction sought with a large enough effect; inconclusive = small, poorly fitted or top-dose-only effect, or another doubt; inactive = no such curve, though single readings can be large; an effect the other way counts as inactive or inconclusive.
SMILES,Sfp inh,JMJD2A Tudor inh,HP1b chromo inh,BAZ2B inh,ALOX12 inh,G9a inh
Cn1cccc1C(=O)OCc1cc(Cl)cc2c1OCOC2,70.8µM,?,–,–,?,?
Cc1ccc(C(=O)Nc2ccc3oc(-c4ccccc4C)cc(=O)c3c2)cc1,·,·,·,·,–,·
CNC(=O)COC(=O)c1cc(-c2ccc(F)cc2)nc2ccccc12,·,·,·,·,–,·
CNC(=O)c1cccc(-c2ccc(C(C)(C)C#N)cc2)n1,·,·,·,·,–,·
CCCC(=O)OC1=C(C(C)=O)N(Cc2ccccc2)S(=O)(=O)c2ccccc21,·,?,–,?,–,?
Cc1ccc(-c2csc3ncnc(OCC(=O)NC(=O)NCc4ccco4)c23)cc1,?,–,–,?,?,56µM
COc1cc(C=NNc2nc3c([nH]2)c(=O)n(C)c(=O)n3C)ccc1O,·,–,–,·,–,·
O=C1c2cccc(NCCNCCO)c2C(=O)c2cccc(NCCNCCO)c21,·,35.5µM,?,·,–,·
Cc1ccc(NC(=O)CN2C(=O)S/C(=C\c3ccc(-c4cccc(C(=O)O)c4C)o3)C2=O)cc1C,45µM,18µM,35µM,16µM,?,18µM
COc1ccc(-c2ccc3c(N)c(C(=O)NC(C)C)sc3n2)cc1OC,?,–,–,–,?,–
CNC(=O)c1cc(-c2ccc(CO)cc2)cc2c1OCCN2Cc1cccnc1,·,·,·,·,–,·
COc1ccccc1OCC(=O)N(Cc1ccc(N(C)C)cc1)CC1CCCO1 (stereo not drawn),·,?,–,?,–,?
COc1ccc(NS(=O)(=O)NC(=O)c2c(C)n(C)c3ccccc23)cc1,–,–,–,–,–,40µM
CCCCCCCC(=O)NCc1cccs1,·,·,·,·,–,·
CC(=NNC(=S)N1CCC1)c1ccccn1,·,20µM,–,·,50µM,·
O=c1c2oc3ccccc3c2[nH]c(=S)n1-c1ccccc1,50.1µM,?,–,–,?,8.91µM
Cc1ccc(OCC(=O)c2ccc3c(c2)N(CCCC(=O)NCC2CC2)C(=O)CO3)cc1C,·,·,·,·,–,·
Cc1cccc(C)c1NC(=O)/C(C#N)=C\c1ccc(OC(F)F)cc1,·,·,·,·,–,·
Nc1cccc2[nH]ncc12,·,·,·,·,–,·
CCc1ccc(CNC(=O)c2ccc3c(c2)c(C)c(C)n3Cc2ccccc2)cc1,·,?,–,?,–,–
N=C(N)SCc1nc2ccccn2c1Br,–,–,–,–,–,–
CC1=N/C(=C/c2ccco2)C(=O)O1,?,?,–,·,–,28.2µM
COc1cccc(NC(=O)CC2CCCN(c3cnn(C)c(=O)c3)C2)c1 (stereo not drawn),·,·,·,·,–,·
CC(C)(C)OC(=O)N[C@@H](CCCCNC(=O)OCc1ccccc1)c1nnc([C@H](CCCCNC(=O)OCc2ccccc2)NC(=O)OC(C)(C)C)o1,–,–,–,–,·,–
O=Cc1ccccc1C=O,11µM,·,·,·,–[22.9 µM],?
SMILES,Sfp inh,JMJD2A Tudor inh,HP1b chromo inh,BAZ2B inh,ALOX12 inh,G9a inh
Cc1ccc(C)c(NC(=O)CN2C(=O)CCc3ccccc32)c1,·,?,–,79µM,–,?
O=C1NCc2ccccc2CC12CCCN(CC1=CCCCC1)C2 (stereo not drawn),·,·,·,·,–[6.33 µM],·
CC1(C)Cc2c(sc(NC(=O)C(=O)NCCCN3CCOCC3)c2C#N)CO1,15.8µM,–,–,–,–,22.4µM
COc1ccc(-c2cc3ccccc3n2CC(O)CNCCO)cc1 (stereo not drawn),–,5µM,?,50µM,?,35µM
CCn1c(=O)c(-c2noc(C(=O)N3CCC(c4ccccc4)C3)n2)nn(-c2ccccc2)c1=O (stereo not drawn),·,·,·,·,–,·
CCN(C(=O)Cn1cccc1-c1nc(-c2ccc(OC)c(F)c2)no1)c1cccc(C)c1,·,·,·,·,–,·
COc1ccc(NC(=O)CN(C)C(=O)c2ccccc2Sc2ncnc3sc(C)c(C)c23)cc1,·,–,–,–,–,35µM
Cc1c(CCl)cc(C(=O)O)cc1CCl,·,·,·,·,5.6µM,·
Cc1ccc(C=C2C(=O)c3ccccc3C2=O)o1,–,?,?,39.8µM,–,25.1µM
N#Cc1ccc(C(=O)NN2C(=O)NC3(CCCCC3)C2=O)cc1,·,–,–,–,–,56µM
O=C(NC1CC1)c1sc2cc([N+](=O)[O-])ccc2c1Cl,–,–,–,–,–,–
COC1=C(Nc2ccc(OC)cc2)C(=O)C(OC)=C(Nc2ccc(OC)cc2)C1=O,·,–,–,·,–,·
CO/N=C\CC(=O)Nc1ccc(Cl)c(Cl)c1,–,–,–,–,40µM,–
CCc1noc([C@@H]2CC(F)(F)CN2C(=O)c2cc(C)no2)n1,·,·,·,·,–,·
Cc1cccc(NC(=O)N2CCCC(Cc3noc(-c4cnccn4)n3)C2)c1 (stereo not drawn),·,·,·,·,–,·
COc1cc(C)cc(C(C(=O)O)N2CCN(c3cnccn3)CC2)c1OC (stereo not drawn),·,·,·,·,–,·
O=C(C1CCN(Cc2ccc(F)cc2)CC1)N1CCN(C/C=C/c2ccccc2)CC1,–,20µM,?,50µM,–,50µM
O=c1[nH]c2ccc(-c3csc(Nc4ccc(F)cc4)n3)cc2o1,·,·,·,·,18µM,·
CC(=O)C1=C(C)OC(N)=C(C#N)C1c1ccncc1 (stereo not drawn),?,–,–,–,–,?
O=C(NCc1ccccc1)c1cccc(NC(=O)c2ccco2)c1,–,–,–,–,–,–
Clc1ccc(-c2nc3ccccn3c2Nc2ccc3c(c2)OCCO3)s1,·,45µM,?,–,25µM,–
CCOC(=O)CSc1ccc(C(=O)N2CCN(C)CC2)cc1[N+](=O)[O-],–,–,–,–,–,45µM
O=C(O)CCC(=O)Nc1ccc(SSc2ccc(NC(=O)CCC(=O)O)cc2)cc1,18µM,?,–,–,?,?
Cc1nc(Nc2ccccc2Cl)sc1C(=O)Nc1ccccc1,–,–,–,?,–,28µM
O=C(CSc1nc2ccccc2c(=O)n1CC1CCCO1)NCC1CCCO1 (stereo not drawn),–,–,–,–,–,–
SMILES,Sfp inh,JMJD2A Tudor inh,HP1b chromo inh,BAZ2B inh,ALOX12 inh,G9a inh
Cc1cc(=O)oc2cc(OCC(=O)Nc3nnc(CC(C)C)s3)ccc12,–,–,–,–,–,–[12.7 µM]
COc1ccc(-c2nnc3ccc(SCC(=O)Nc4nccs4)nn23)cc1OC,–,–,–,–,?,32µM
COc1ccc(N2CCN(C(=O)c3ccc4c(c3)NC(=O)C(CSCc3c(F)cccc3Cl)N4)CC2)cc1 (stereo not drawn),–,·,·,–,·,31.6µM
Cc1ccc(Nc2nc(=O)c3cccnc3s2)c(Br)c1,–,–,–,–,–,14µM
CCOC(=O)N1CCC(NC(=O)c2cccs2)CC1,–,–,–,–,–,–
CCc1ccccc1Nc1nc2ccccc2n1C,–,–,–,–,–,–

# Assay outcomes: PubChem BioAssay, National Center for Advancing Translational Sciences (NCATS)
